We go through 101 molecules from PubChem BioAssay AID862 (The Scripps Research Institute Molecular Screening Center, 2007).

Each structure is given as a SMILES string. The whole screen tested about 190,000 compounds, of which about 1,700 (0.89%) were called active. The sample as a whole holds a higher share of actives than the screen did. Values without a mark were called inactive.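 Rule for the calls: active = inhibition above the mean inhibition across all screened compounds plus 3 SD (cut at about 44% in these data); inactive = the rest.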

The assay in a line: IL-6 driven STAT3 reporter inhibitors, primary screen, U3A cells, luciferase, luminescence, MLSCN library (AID 862).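 Note: 0% = DMSO only wells and 100% = 100 µM nifuroxazide control wells.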 As to conditions: IL-6 STAT3-luciferase reporter, at 5.5 µM, active compounds read high, host cell line lacks STAT1. Background: Reporter assays use an easily measured gene product as a stand-in for the process of interest.
Consider `O=C1CCCC(O)=C1N=Nc1ccc2ncsc2c1`, for which the inhibition is -0.2%.
Consider `CCCCCCCCn1c2c(c(=N)c3c1CCC3)CCCC2`, for which the inhibition is 76.2% (active).
As for `NC(=O)Cc1nc2scc(-c3ccc(Cl)cc3)c2c(=O)[nH]1`, the figure is 16%.
As for `COCC(C)NC(=O)CSc1nc2nn(-c3ccccc3)c(=O)c-2c2n1CCCCC2` (stereo unspecified), the figure is 2.7%; as for `CCN(CC)S(=O)(=O)c1ccc2nc(COC(=O)c3n[nH]c4ccccc34)[nH]c2c1`, 19.1%; as for `CCOc1cc(/C=C(/C#N)c2ccc(Cl)cc2)cc(Cl)c1OCC(=O)O`, 63.3% (active).
As for `Cn1nnnc1SCC(=O)Nc1nc2ccccc2s1`, the figure is -2.9%; as for `Nc1nnc(SCn2nnc3ccccc3c2=O)s1`, 9.1%.
`O=C(Nc1ccn(Cc2ccccc2)n1)c1cccc(F)c1`: the inhibition was 12.5%.
As for `COC(=O)CC1=NN(c2ccccc2)C(=O)C1`, the figure is 3.8%; as for `CCCOc1ccc(C(=O)NCCc2ccccc2)cc1`, 50.3% (active).
With `CC(=O)Nc1ccc(C(=O)CSc2nnc(Cc3ccccc3)o2)cc1` the figure was 0.2%; with `N=c1n(CCc2ccccc2)c2ccccc2n1Cc1ccccc1F`, 0.2%; with `Cc1cc(C(=O)CSc2nc(N)cc(=O)[nH]2)c(C)n1-c1cccc(F)c1`, 20.1%.
With `Cc1cc(C)nc(SC2CCCCC2NS(=O)(=O)c2ccc(Cl)cc2)n1` (stereo unspecified) the figure was -5.1%; with `O=C(NCCc1ccccc1)c1ccc(OCCOc2ccccc2)cc1`, -1.4%; with `O=c1[nH]c(CCl)nc2cc(-c3ccc(Cl)cc3)sc12`, 51.2% (active).
As to `CCN(CC)C(=O)c1ccc(O)c(OC)c1`, the inhibition was -3%.
Turning to `O=C(Nc1ccc2cn[nH]c2c1)c1ccc(S(=O)(=O)N2CCOCC2)cc1`, the inhibition is -32.5%.
With `COc1ccc(C)cc1NC(=O)NCc1ccccn1` the figure was 15%; with `O=c1c2c(nc3n1CCCCC3)sc1c(O)cccc12`, 64.8% (active).
With `CCCCC(O)(CCCC)C(=O)NN(C(=O)CCl)c1ccccc1` the figure was 2.7%.
Turning to `CCCCCC(=O)Nc1ccc(-c2cn3cccnc3n2)cc1`, the inhibition was 11.1%.
As for `Nc1ccc(Oc2ccc(Cl)cc2)cc1`, the figure is -0.6%.
As for `O=C1NC(Nc2nc3ccccc3s2)(C(F)(F)F)C(=O)N1C1CCCCC1` (stereo unspecified), the figure is 48.9% (active); as for `CS(=O)(=O)N(Cc1ccccc1Cl)c1ccc(C(=O)NCc2cccnc2)cc1`, -0.3%.
As for `CCN(CC)c1ccc(/C=N/Nc2nc(C)cc(C)n2)c(O)c1`, the figure is 16%; as for `CCOC(=O)c1[nH]c2c(c1C)C(=O)CC(c1ccc(N(C)C)cc1)C2` (stereo unspecified), -3.7%.
As for `CC(C)N(C(=O)CSc1nc(COc2ccccc2)nc2ccccc12)C(C)C`, the inhibition is 10.8%.
As for `S=c1[nH]nc(/C=C/c2ccccc2)o1`, the figure is -4.3%; as for `O=C(Cc1ccccc1)N1CCN(S(=O)(=O)c2ccc([N+](=O)[O-])cc2)CC1`, -1.6%.
With `COc1ccc(Nc2ncc(F)c(N3CCOCC3)n2)cc1` the figure was 50.7% (active); with `Cc1cc(C)c2c(n1)sc1c(=O)n(-c3ccccc3)c(=O)[nH]c12`, 1.2%.
As for `Brc1ccc(-c2csc(N/N=C/c3ccc4c(c3)OCO4)n2)cc1`, the figure is 5%; as for `O=C(c1cc(-c2cccs2)on1)N1CCCCC1`, 24.7%; as for `O=C(CN1C(=O)c2ccccc2S1(=O)=O)N1CCc2ccccc21`, 89.1% (active).
For the molecule `Cc1ccc(CNC(=O)c2cccnc2Cl)cc1`, the inhibition was 3.5%.
With `CC(=O)c1c(C)[nH]c(C(=O)Nc2cc(S(=O)(=O)N(C)C)ccc2C)c1C` the figure was 13.2%.
For the molecule `O=C(COC(=O)CCc1ccc(S(=O)(=O)N2CCOCC2)cc1)Nc1cccc(Cl)c1`, the inhibition is -7.6%.
As for `COc1ccc(C(=O)CSc2nnc(-c3ccco3)o2)cc1`, the figure is 2.9%.
As for `CCOc1ccc(OCc2cccc(C(=O)N(CC)CC)c2)cc1`, the figure is 70.7% (active).
With `O=C(Oc1ccc(-c2nc(-c3ccccn3)no2)cc1)c1ccccc1` the figure was 76.7% (active); with `COC(=O)CSc1ncnc2c1cnn2-c1ccc(C)cc1C`, 23.1%.
`O=C(CCc1ccccc1)Nc1cccc(-c2nnc(-c3ccco3)o2)c1`: the inhibition was 15.5%.
For `Cc1ccc(Oc2ccc(N)cc2)cc1`, the inhibition was 0.4%.
As for `COc1ccc(C(=O)NC(=S)Nc2ccc(Cl)cn2)cc1OC`, the figure is 20.4%; as for `COc1ccccc1C(=O)Nc1ccc(OCc2nnc3c4ccccc4c(C)nn23)cc1`, 21.6%; as for `CCN(CCn1cccn1)Cc1nc(-c2ccc(C(=O)OC)cc2)no1`, 7.7%.
`COC(=O)c1c(C)oc2ccc(N(C(=O)Oc3ccccc3)S(=O)(=O)c3ccccc3)cc12`: the inhibition is 5.2%.
Consider `CCC(=O)NC(=Nc1nc2ccccc2s1)NC(=O)CC`, for which the inhibition is 12.8%.
As for `Oc1c(Cl)cc(Cl)c(Cl)c1Cc1c(O)c(Cl)cc(Cl)c1Cl`, the figure is 43.6% (active).
With `CCOC(=O)C(=Cc1ccccc1OC)C(=O)OCC` the figure was 9.9%; with `Cc1ccc(-c2nc3ccccc3[nH]2)cc1N`, -19.1%; with `CC(C)Cn1c(N)c(C(=O)NCc2cccs2)c2nc3ccccc3nc21`, -8.7%.
With `COc1ccc(-c2nn(C)c(=O)c3ccccc23)cc1NC(=O)COc1ccccc1` the figure was 38.1%; with `COc1ccc(-c2nc3cc([N+](=O)[O-])ccc3o2)cc1OC`, 20.3%.
`CC(C)Oc1ccc(CCc2nnc(SCC(=O)O)n2-c2ccccc2)cc1`: the inhibition is 13.3%.
With `O=c1c2ccccc2c(-c2ccccc2)nn1-c1ccccn1` the figure was 4.6%; with `Cc1ccc(-c2nnc(-c3ccc(NC(=O)c4cccs4)cc3)o2)cc1`, 11.8%.
Take `Cc1cc(-c2nnc(CCC(=O)NC(c3ccccc3)c3ccccc3)o2)no1`: the inhibition was 9.8%.
As for `O=C(Nc1nc2ccc([N+](=O)[O-])cc2s1)c1ccc(S(=O)(=O)N2CCCc3ccccc32)cc1`, the figure is 21.1%.
As for `Cn1c(CCCOc2ccc(Cl)cc2Cl)n[nH]c1=S`, the figure is 9.7%; as for `CCSc1nnc(NC(=O)c2ccc(C)cc2)s1`, 60.6% (active); as for `COc1ccc(Cn2c(=O)sc3ccccc32)cc1OC`, 51.6% (active).
As to `Cc1ccnc(NC(=O)c2ccoc2C)c1`, the inhibition was 10.5%.
Turning to `Cc1cc(C(=O)NNC(=O)c2cccc(S(=O)(=O)N3CCOCC3)c2)c2ccccc2n1`, the inhibition is 10%.
Take `Cc1ccc(-n2cc3ccc([N+](=O)[O-])cc3n2)cc1`: the inhibition is 38.8%.
With `CCSc1nnc(NC(=O)Cc2ccccc2OC)s1` the figure was 1.7%; with `COc1ccc(-n2ncc3c(N4CCCc5ccccc54)ncnc32)cc1`, 30.9%; with `O=C(COC(=O)c1ccc(O)cc1)Nc1nccs1`, -5.6%.
As for `Cc1nc(CNS(=O)(=O)c2cccnc2)cs1`, the figure is 5.7%; as for `CCOC(=O)N1CCC(NC(=O)C(NS(=O)(=O)c2ccc3c(c2)CCN3C(=O)CC)C(C)C)CC1` (stereo unspecified), 8.6%.
In the case of `Cn1c(-c2ccc(C(=O)c3ccccc3)s2)nc2ccccc21`, the inhibition is 49.1% (active).
With `COc1ccc2nc(Nc3nc4cc5c(cc4s3)OCCO5)sc2c1` the figure was 10.2%.
On to `CN(Cc1cccnc1)C(=O)c1cc(COc2ccc3ncccc3c2)on1`, for which the inhibition was 79.1% (active).
On to `COc1ccc(-c2cn3cccnc3n2)cc1`, for which the inhibition is 10.6%.
As for `COc1ccc(-c2csc(Nc3ccccn3)n2)cc1`, the figure is 51.5% (active); as for `CCCNC(=O)c1c(N)n(-c2ccc(S(N)(=O)=O)cc2)c2nc3ccccc3nc12`, 21.5%.
Take `CCOc1ccc(NS(=O)(=O)c2ccc(C)c(C(N)=O)c2)cc1`: the inhibition was 20.3%.
With `Cc1ccc(C2CCN(C(=S)Nc3cccc(Cl)c3)C2)cc1` (stereo unspecified) the figure was 0.7%; with `CCOc1cccc(/C=C/c2ccc3ccccc3n2)c1OC(C)=O`, 58.6% (active); with `C/C(=N\NC(=O)CNC(=O)C(c1ccccc1)c1ccccc1)c1ccc(C)cc1`, -6.9%.
As for `Oc1ccccc1C=NC1CCCCC1N=Cc1ccccc1O` (stereo unspecified), the figure is 5.7%.
As for `CCC(C)CN1CCC(CO)(Cc2ccccc2Cl)CC1` (stereo unspecified), the figure is 3.5%; as for `Cc1cccc(C)c1Nc1nnc(SCC(=O)Nc2sccc2C#N)s1`, 6.5%; as for `N/C(=N\OC(=O)c1ccc2c(c1)OCO2)c1ccc(Br)cc1`, 9.8%.
As to `COc1ccc(N2C(=O)C(O)C2c2ccc(C)cc2)cc1` (stereo unspecified), the inhibition is -18.4%.
With `CN(c1ccc2nc3ccccc3c(=O)n2n1)C1CCCCC1`, the inhibition was 105% (active).
As for `Cc1c(C(=O)O)nnn1-c1nonc1N`, the figure is -8.4%; as for `COC(=O)NC1(C(F)(F)F)NC(=O)N(C2CCCCC2)C1=O` (stereo unspecified), 7.4%; as for `COc1ccc(S(=O)(=O)Nc2cccnc2)c(Cl)c1Cl`, 5.5%.
With `Fc1ccc2[nH]c3c(N4CCN(Cc5ccc6c(c5)OCO6)CC4)ncnc3c2c1` the figure was 65.5% (active); with `Cc1cc[n+](-c2[nH]c(=O)sc2/C=N/NC(=O)c2ccccc2[O-])cc1C`, 6.7%.
With `Cc1ccc(-c2csc(NC(=O)c3cnccn3)n2)cc1C` the figure was 15.5%; with `COc1ccc(C(=O)Nc2ccccc2C(=O)N/N=C/c2ccccc2OC)cc1`, 1.8%; with `CC(C)c1nc(-c2ccccn2)no1`, -0.3%.
As for `Cc1ccccc1CSCCNC(=O)c1ccc(Cl)c(S(=O)(=O)N2CCOCC2)c1`, the inhibition was 4.2%.
As for `O=C(/C=C/c1ccccc1[N+](=O)[O-])OC1CCCCC1=O` (stereo unspecified), the figure is 4.5%; as for `O=C(CC(O)(C(F)(F)F)C(F)(F)F)Nc1ccc(Cl)c(Cl)c1`, 65.1% (active); as for `CCC(=O)/C=C1\Sc2ccccc2N1CC`, 20.7%.
As for `O=C(Nc1nc(-c2ccncc2)cs1)C1COc2ccccc2O1` (stereo unspecified), the figure is 22.6%.

The inhibition is the relative decrease from the control value, in per cent.
